Source: PubChem BioAssay (EPA / NIEHS)
Active and inactive are the calls of the source. The calls were made as follows: active = hit-call score of the fitted dose curve at least 0.9, where 1 is the maximum; inactive = score below 0.9.

Each molecule was assayed on adenosine kinase (ADK) gene, ADK (gene 132) (assay: LTEA_HepaRG_ADK: Life Technologies and Expression Analysis (LTEA) Assay for adenosine kinase (ADK) gene using HepaRG (AID 2283471)). Settings: mRNA level, 48 h; actives raise or lower the signal.
Method: LTEA_HepaRG is a cell based, multiplexed-readout assay that uses HepaRG, a human liver cell line, with measurements taken at 48 hours after chemical dosing on a 96-well plate.LTEA_HepaRG_ADK is one of 102 assay component(s) measured in the LTEA HepaRG cell culture assay. It is a marker of Steatosis.Data from the assay component LTEA_HepaRG_ADK was analyzed into 1 endpoint. This assay endpoint, LTEA_HepaRG_ADK, was analyzed with bidirectional fitting relative to DMSO as the negative control and baseline of activity. Using a type of inducible reporter, measures of mRNA induction for gain or loss-of-signal activity can be used to understand regulation of transcription factor activity. To generalize the intended target to other relatable targets, this assay endpoint is annotated to the kinase intended target family, where the subfamily is steatosis.
A total of 1060 chemcials from the ToxCast library were tested in eight-point concentration-response experiments. Cell culture and cytotoxicity assays were conducted at Thermo Fisher Scientific's Custom Services facility (Madison, WI). A single lot of human HepaRG cells (Thermo Fisher Scientific, Frederick, MD) was used for the cell culture experiments. 96-well format collagen type I coated plates of human HepaRG cells were prepared using established methods. Briefly, cryopreserved HepaRG cells were thawed, plated at a density of approximately 100,000 cells/well in HepaRG Thaw, Plate, and General Purpose media (HPRG770, Thermo Fisher Scientific), and incubated for 48 hours. 0.5% DMSO was selected as vehicle control to balance the requisite need of DMSO in HepaRG cultures to maintain differentiation (for example, baseline metabolism, proportions of hepatocytes vs. cholangiocytes), while enabling further hepatic receptor pathway activation (for example, PXR and CAR) in response to chemical exposure. 48 hours after plating, the culture medium was replaced with HepaRG Serum-Free Incudtion Media. Cells were exposed to each test chemical in duplicate and maintained in CO2 incubators for another 48 hours. Chemical plates were thawed to room temperature and 200x concentrations of treatment groups were prepared. 8-point conentration-reponse curves were made with the highest exposure at 100 uM, followed by half-log dilutions, all in 0.5% DMSO. Each test plate contained variouse controls, induction positive controls (1mM phenobarbital), cytotoxicity positive controls ([…] aflatoxin B1), vehicle controls (0.5% DMSO), and total lysis controls (0.5% DMSO). Cell morphology images were taken using an Essen IncuCyte FLR automated microscope, with six 96-well plates imaged in about 24 minutes. Images were captured and exported and JPEG files. Spent culture media was transfered to black-well plates for the LDH assay, and remaining media was sorted at -80 C for later use. Cells were treated with RLT buffer and frozen until shipped for gene expression analysis. Total RNA was isolated from the cell suspension in 75 uL of Buffer RLT (Qiagen, Germantown, MD 20874) by Quintiles/Expression Analysis (Durham, NC) using a custom isolation procedure. Total RNA from each plate well was transferred to a preamplification plate. Fluidigm's 96.96 Dynamic ArrayTM (Fluidigm, Amsterdam, the Netherlands) technology was used for gene expression analyses by quantitative reverse transcription polymerase chain reaction (qRT-PCR, performed by Quintiles/Expression Analysis, Durham, NC)89. Standard TaqManTM Assays (Applied Biosystems/ThermoFisher Scientific, Foster City, CA) were used to assess the expression of 93 genes selected based on their selectivity and sensitivity to important hepatic receptors known to be modulated by environmental chemicals; importance in human hepatocyte functionality; and hepatotoxicity. […]
`COCCOCCO` was tested, and the outcome was “inactive”.
In the case of `ClC1=C(Cl)C2(Cl)C3C(Cl)C(Cl)CC3C1(Cl)C2(Cl)Cl` (stereo not given), the outcome was “inactive”.
For `Cc1ccc(O)cc1C`, the outcome was “inactive”.
In the case of `O=[N+]([O-])c1ccccc1`, the outcome was “inactive”.
With `CCOC(=O)c1ccccc1C(=O)OCC` the outcome was “inactive”.
With `Nc1cc2c3c(c1)C(c1ccccc1)=N[C@@H](NC(=O)c1cccnc1)C(=O)N3CC2` the outcome was “inactive”.
For `c1ccc2c(c1)Nc1ccccc1S2`, the outcome was “inactive”.
With `OCC1CO1` (stereo not given) the outcome was “inactive”.
With `O=C(O)C(Cl)Cl` the outcome was “inactive”.
`CCOP(=S)(OCC)SCSCC` was tested, and the outcome was “inactive”.
`CCOP(=S)(Oc1ccc([N+](=O)[O-])cc1)c1ccccc1` (stereo not given) was tested, and the outcome was “inactive”.
For `[N-]=[N+]=[N-]`, the outcome was “inactive”.
In the case of `CCCN(CCC)c1c([N+](=O)[O-])cc(C(C)C)cc1[N+](=O)[O-]`, the outcome was “inactive”.
In the case of `Cc1cccc(N)c1`, the outcome was “inactive”.
`Nc1ccc(Cl)cc1` was tested, and the outcome was “inactive”.
For `CCC1(c2ccccc2)C(=O)N=C(O)NC1=O` (stereo not given), the outcome was “inactive”.
`O=P(Oc1ccccc1)(Oc1ccccc1)Oc1ccccc1` was tested, and the outcome was “inactive”.
With `c1cc2c3c(cccc3c1)CC2` the outcome was “inactive”.
For `O=C(O)C1C(C(=O)O)C2(Cl)C(Cl)=C(Cl)C1(Cl)C2(Cl)Cl` (stereo not given), the outcome was “inactive”.
For `CCOc1ccc(C(C)(C)COCc2cccc(Oc3ccccc3)c2)cc1`, the outcome was “inactive”.
In the case of `Nc1ccc2ccccc2c1`, the outcome was “inactive”.
With `CN(C)C(=O)Cl` the outcome was “inactive”.
For `c1nc[nH]n1`, the outcome was “inactive”.
In the case of `CCCCCCCc1ccc(O)cc1`, the outcome was “inactive”.
For `ClC(Cl)(Cl)c1ccccc1`, the outcome was “inactive”.
For `Cc1ccc([N+](=O)[O-])cc1C`, the outcome was “inactive”.
For `CC(Cc1ccc(OCC(=O)O)cc1)NCC(O)c1csc(C(F)(F)F)n1` (stereo not given), the outcome was “inactive”.
For `ClC(Cl)c1ccccc1`, the outcome was “inactive”.
For `CCN(CC)c1ccccc1`, the outcome was “inactive”.
`O=P1(N(CCCl)CCCl)NCCCO1` (stereo not given) was tested, and the outcome was “inactive”.
`CCCCN(CCCC)SN(C)C(=O)Oc1cccc2c1OC(C)(C)C2` was tested, and the outcome was “inactive”.
`CCCCc1ccccc1` was tested, and the outcome was “inactive”.
For `CSC(C)(C)C=NO`, the outcome was “inactive”.
For `Cc1ccc(N)cc1N`, the outcome was “inactive”.
`CC(Cl)(Cl)C(=O)O` was tested, and the outcome was “inactive”.
`CCNc1nc(Cl)nc(NC(C)(C)C)n1` was tested, and the outcome was “inactive”.
With `CC(C)(C)OOC(C)(C)C` the outcome was “inactive”.
With `CCOS(=O)(=O)OCC` the outcome was “inactive”.
`CCC(C)(C)c1ccc(O)cc1` was tested, and the outcome was “inactive”.
For `O=[N+]([O-])c1ccc(Cl)c(Cl)c1`, the outcome was “inactive”.
